Source: PubChem
Sampled rows, rich in hits. Any-hit rate of the full collection: about 4.3%.
sPLA2-III inh: Inhibits HGIII-sPLA2 liposome hydrolysis, primary screen; Q9NZ20; QFRET BODIPY PC-A2 liposome hydrolysis, fluorescence; inhibition, % at 12.2 µM; actives 0.56% (n = 370,000);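 active = inhibition above mean plus 3 SD of compounds lying within the high and low control bounds, cut at about 19% in these data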;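 note: 0% = median of test compound wells and 100% = no enzyme DMSO wells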
Target sequence (Q9NZ20 whole entry, looked up): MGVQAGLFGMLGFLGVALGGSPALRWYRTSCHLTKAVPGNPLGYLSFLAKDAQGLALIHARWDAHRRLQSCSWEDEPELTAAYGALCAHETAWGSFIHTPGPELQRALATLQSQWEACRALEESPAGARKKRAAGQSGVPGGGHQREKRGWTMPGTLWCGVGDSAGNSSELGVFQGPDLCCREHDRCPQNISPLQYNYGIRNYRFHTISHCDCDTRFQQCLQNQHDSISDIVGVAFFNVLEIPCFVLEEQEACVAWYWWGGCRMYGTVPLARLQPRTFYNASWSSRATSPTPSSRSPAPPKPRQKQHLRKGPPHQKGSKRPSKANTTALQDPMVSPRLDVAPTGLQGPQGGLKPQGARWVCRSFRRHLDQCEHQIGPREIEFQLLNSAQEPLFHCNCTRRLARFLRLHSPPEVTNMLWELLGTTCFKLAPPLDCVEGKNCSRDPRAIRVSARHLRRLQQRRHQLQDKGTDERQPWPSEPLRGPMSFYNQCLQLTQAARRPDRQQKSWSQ
FAS TE block: inhibitors of human fatty acid synthase thioesterase domain; inhibition, % at 15 µM; actives 0.67% (n = 360,000); recombinant FAS-TE, OMFH fluorogenic substrate, fluorescence endpoint;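 active = compounds whose normalised, plate-corrected inhibition of enzyme fluorescence in the single-dose primary screen is 50% or more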;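 note: 0% = DMSO with enzyme and 100% = substrate without enzyme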
ADAM17 inh: inhibits human ADAM17. P78536. recombinant ADAM17, EDANS/DABCYL FRET peptide cleavage. inhibition, % at 6.95 µM. actives 0.83% (n = 370,000). AID 720648;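 active = inhibition above the mean of compounds lying between control limits plus 3 SD, set per campaign, cut at about 8.5% in these data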;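 note: 0% = DMSO-only wells as the low control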
GRIN3A LBD mod: modulates the human NR3A ligand-binding domain | NR3A LBD differential scanning fluorimetry, Tm shift; 0% = protein alone, 100% = glycine-bound protein | Tm shift relative to glycine control, % at 25 µM | actives 2.5% (n = 340,000) | AID 1259313;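 active = melting temperature shift of at least 10% of the positive control shift, at one fixed dose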
ADAM10 inh: ADAM10 inhibition, QFRET primary screen. recombinant ADAM10, EDANS/DABCYL FRET peptide cleavage, 3 h. inhibition, % at 7 µM. actives 0.62% (n = 370,000). AID 720582;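 active = inhibition above a per-campaign cutoff equal to the mean of compounds falling between control-based bounds plus 3 SD, cut at about 20% in these data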;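 note: 0% = DMSO wells while the 100% control is not disclosed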
ADAM10 confirm: confirmation of inhibitors of human ADAM10; inhibition, % at 6.95 µM; actives 1% (n = 2,100); shares compounds with ADAM10 inh; ADAM10 QFRET peptide cleavage, EDANS fluorescence;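 active = inhibition above about 20% chosen separately for each screening run, limit read from the data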;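 note: 0% = DMSO wells and 100% = marimastat wells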
ADAM17 ctr: ADAM17 inhibition, counter-screen for ADAM10 exosite hits. shares compounds with ADAM10 inh. ADAM17 QFRET peptide cleavage, EDANS fluorescence. inhibition, % at 6.95 µM. actives 0.5% (n = 2,100);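 active = mean triplicate inhibition above the solvent-only control wells' mean plus 3 SD, cut at about 12% in these data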;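 note: 0% = DMSO wells and 100% = marimastat wells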
Active calls of the source: *; / = no result shown.

SMILES | sPLA2-III inh | FAS TE block | ADAM17 inh | GRIN3A LBD mod | ADAM10 inh | ADAM10 confirm | ADAM17 ctr
CCCN1C(=O)/C(=C/c2ccc(C)o2)SC1=Nc1ccc(OC)cc1 | -1 | 21 | 2 | 3 | 8 | / | /
COc1ccc2c(c1)OC[C@H]1[C@H]2N2C(=O)CN(Cc3ccccc3)C(=O)[C@@]2(C)[C@H]1c1ccccc1 | -16 | 49 | 8 | -2 | 23* | 4 | 1
Cc1nc2ccc(S(=O)(=O)NCC(=O)N(C)Cc3ccccc3Cl)cc2s1 | -2 | / | -4 | / | -9 | / | /
CC/C=C\[C@H](O)[C@H](O)C1=C(C)C(=O)[C@]2(O1)C(=O)N[C@@](OC)(C(=O)c1ccccc1)C2O (some centres not stated) | -4 | -5 | -7 | -2 | 63* | 7 | 3
CC(C)(C)N(Cc1cn(Cc2ccccc2)nn1)S(=O)(=O)c1ccc(N2CCCC2)cc1Br | 6 | / | 6 | / | 4 | / | /
CCN(CC)c1ccc(N=Cc2ccc(N(CC)CC)cc2O)cc1 | 9 | -112 | -1 | 0 | 5 | / | /
COc1cc(NC(=O)c2ccccn2)ccc1NC(=O)c1ccccc1Cl | -1 | / | 6 | / | 9 | / | /
COc1cc(OC)cc(C(=O)N[C@H](C(=O)OCC(=O)Nc2ccc(C(C)C)cc2)C(C)C)c1 | -23 | 24 | 4 | -2 | 21* | 7 | 2
COc1ccc(-n2c(SCC(=O)N(CC(C)C)CC(C)C)nnc2-c2ccncc2)cc1 | -3 | / | -1 | / | -4 | / | /
COc1ccc(CN(C2CCCCC2C)S(=O)(=O)c2ccc(S(=O)(=O)N(C)C)cc2)cc1OC (configuration not stated) | -19 | 32 | 5 | 2 | 22* | 8 | 2
O=C(NCc1ccc2c(c1)OCO2)c1ccc(CSCc2ccccc2Cl)o1 | -12 | 29 | 7 | 2 | 23* | 8 | 4
COC(=O)C1CN(Cc2cn(Cc3ccc(F)cc3)nn2)CCS(=O)(=O)N1Cc1ccc(C)cc1 (configuration not stated) | -2 | / | -2 | / | 0 | / | /
CC(C)CN(CC(C)C)S(=O)(=O)c1cc([N+](=O)[O-])ccc1N1CCCCCC1 | -1 | 24 | -2 | 1 | 3 | / | /
COc1ccc(NC(=O)/C=C/C(=O)O)c([N+](=O)[O-])c1 | 1 | -5 | 0 | 2 | 8 | / | /
O=C(C1CC1)C1(C(=O)N2CCOCC2)CC(c2ccccn2)=NO1 (configuration not stated) | 12 | / | 1 | / | 2 | / | /
O=C(CCN1CCN(c2ccccc2)CC1)NNC(=S)Nc1ccccc1Cl | 17 | -3 | 15* | 1 | 21* | 1 | 1
CCOC(=O)C1(Cc2ccccc2)CCN(Cc2ccc(C)cc2)CC1 | -7 | / | 2 | / | 3 | / | /
Cc1ccc(/C=N/NC(=O)CSc2nnc(-c3ccccc3)n2-c2ccc(Cl)cc2)o1 | -8 | 1 | 8 | -13 | 27* | 2 | 1
Cc1ccc(-c2[nH]ncc2/C=N/n2c(COc3ccccc3)nc3ccccc3c2=O)cc1 | -8 | -10 | 1 | -1 | 2 | / | /
O=C(Nc1ccc(S(=O)(=O)Nc2nccs2)cc1)c1cc(-c2ccccc2)nc2ccccc12 | -73 | 9 | 8 | 11* | 27* | 9 | 2
CCCn1c(C(CO)Nc2nc(-c3cccc(Br)c3)cs2)nc2ccccc21 (configuration not stated) | -32 | 11 | 9 | -1 | 22* | 10 | 3
CC(C)NC(=O)N(C)C[C@H]1OCCCC[C@@H](C)Oc2ccc(NC(=O)C3CCCCC3)cc2C(=O)N([C@H](C)CO)C[C@@H]1C | 2 | -6 | -5 | / | -11 | / | /
COCCn1c(SCC(=O)Nc2ccc(NC(C)=O)cc2)nc2c([nH]c3ccccc32)c1=O | 2 | -3 | -10 | -5 | -20 | / | /
COC(=O)C1=C(C)N(Cc2ccc(C(F)(F)F)cc2)C(=NCc2ccc3c(c2)OCO3)NC1c1cccc(Cl)c1 (configuration not stated) | -8 | / | 4 | / | 9 | / | /
O/N=C(/c1ccc(F)cc1)C1CC1c1c(F)cccc1Cl (configuration not stated) | 1 | -1 | 4 | 1 | 26* | 3 | 1
SMILES | sPLA2-III inh | FAS TE block | ADAM17 inh | GRIN3A LBD mod | ADAM10 inh | ADAM10 confirm | ADAM17 ctr
CCOC(=O)COc1ccc(C(C)c2ccc(NC(=O)OC(C)(C)C)cc2)cc1 (configuration not stated) | -23 | / | 8 | / | 21* | 6 | 2
CC(=O)OC12CCCN(C1)/C(=C/c1ccc(Cl)cc1)C2 (configuration not stated) | 19 | / | -7 | / | -15 | / | /
COc1ccc(C(=O)/C=C/c2ccccc2C(F)(F)F)cc1 | -5 | 12 | 6 | -36 | 20* | 2 | 0
Cc1ccc(C)c(S(=O)(=O)N2CCC(c3nc4c(nnn4Cc4ccc5c(c4)OCCO5)c(=O)[nH]3)CC2)c1 | -40 | 70* | 5 | 4 | 24* | 11 | 3
Cc1ccc(NS(=O)(=O)c2cc(C(=O)NCCSC3CCCCC3)ccc2C)cc1 | -60 | 24 | 6 | 7 | 21* | 3 | 2
Cc1cc(C)cc(NC(=S)N2CCN(c3ncccn3)CC2)c1 | 4 | -1 | 1 | 0 | 35* | 2 | 0
CCN(c1ccc(OC)cc1)S(=O)(=O)N1CCCC(C(=O)NC(C)c2ccccc2)C1 (configuration not stated) | -5 | 8 | -2 | / | 70* | 4 | 1
COC(=O)c1sc2ccccc2c1-n1cccc1C(=O)C(=O)Nc1ccccc1 | -3 | 16 | 3 | 0 | 13 | / | /
NC(=O)c1ccsc1NC(=O)COC(=O)c1ccccc1F | 4 | -2 | -1 | 1 | -3 | / | /
CC(C)(C)OC(=O)C1[C@H](O)C=CC[C@H]1S(=O)c1ccccc1 (some centres not stated) | 8 | / | -5 | / | -7 | / | /
CCN(CC)CCn1c(NS(=O)(=O)c2ccc(C)cc2)nc2ccccc21 | -4 | -6 | -2 | 1 | -7 | / | /
Cn1c(=O)c2c(nc(N3CCCCC3)n2CC(O)COc2ccccc2)n(C)c1=O (configuration not stated) | 3 | 2 | 0 | -1 | 21* | -1 | 0
Cc1ccc(N(C(C)C(=O)Nc2cc(Cl)ccc2Oc2ccccc2)S(C)(=O)=O)cc1 (configuration not stated) | -21 | 37 | 8 | -3 | 22* | 7 | 2
Cc1cc(N2CCOCC2)ccc1/C=C\[N+](=O)[O-] | 12 | -9 | 5 | 2 | 20* | 1 | 0
COC(=O)[C@]12C[C@H](CC(=O)NCC3CCCCC3)C(=O)N(Cc3ccccc3)C1=C[C@H](C1CCCC1)O[C@@H]2C | -12 | / | 4 | / | 7 | / | /
